Screens: PubChem BioAssay, National Center for Advancing Translational Sciences (NCATS)
Compounds with a hit are over-represented: about 6.1% of the library has one in this group of screens.
D1 agonist: Allosteric Agonists of the Human D1 Dopamine Receptor: qHTS; D(1A) dopamine receptor (Homo sapiens), P21728; HEK293 T-REx D1 cells, calcium flux, agonist mode; activation, % at 2 µM; 1% of 360,000 active; in the data active means activation above about 30%; further: 0% is about no effect
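Agonism was scored from calcium flux recorded over 180 s (1 read/s) after pintool compound addition, following a 10-cycle baseline. Cells were inducible force-coupled HEK293 TREx D1, plated overnight at 30 C and loaded with no-wash calcium dye.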
D1 antag: Antagonist of Human D 1 Dopamine Receptor: qHTS; D(1A) dopamine receptor (Homo sapiens), P21728; HEK293 TREx D1 cells, calcium flux, dopamine EC80; hits give low values; activity change, negative = inhibition, % at 10 µM; 3.2% of 360,000 active; AID 504652, 2011; in the data active means activity change below about -30%; further: on the % scale 0 is the no-effect control and ±100 the full control effect
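Allosteric or orthosteric antagonism assessed as attenuation of the calcium response to EC80 dopamine, added 180 s after compound, in induced HEK293 Trex D1 cells loaded with no-wash calcium dye.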
D3 ag: qHTS of D3 Dopamine Receptor Agonist: qHTS. 0.58% of 410,000 active. D(3) dopamine receptor (Homo sapiens), P35462. max activation, %. AID 652048, 2013. D3R DiscoveRx beta-arrestin cells, luminescence, 90 min; in the data active means max activation above about 30%; further: 0% is about no effect
Target sequence (P35462 whole entry, looked up): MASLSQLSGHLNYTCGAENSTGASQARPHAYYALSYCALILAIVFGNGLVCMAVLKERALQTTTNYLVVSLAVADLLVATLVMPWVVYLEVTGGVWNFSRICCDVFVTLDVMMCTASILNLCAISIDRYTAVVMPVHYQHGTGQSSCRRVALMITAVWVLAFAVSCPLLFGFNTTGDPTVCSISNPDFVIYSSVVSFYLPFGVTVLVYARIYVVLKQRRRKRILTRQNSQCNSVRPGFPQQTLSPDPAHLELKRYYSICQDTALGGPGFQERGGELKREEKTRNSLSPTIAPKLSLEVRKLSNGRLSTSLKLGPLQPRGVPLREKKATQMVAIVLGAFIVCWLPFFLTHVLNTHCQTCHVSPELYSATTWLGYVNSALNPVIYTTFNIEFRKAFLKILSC
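Agonist mode: compounds and dopamine controls were applied to plated cells for 90 min at 37 degrees C after an overnight attachment at 1500 cells/well. Luminescent read-out followed 30 - 60 minutes at room temperature with DiscoveRx detection reagent.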
D1 PAM: Potentiators of Human D1 Dopamine Receptor: qHTS | D(1A) dopamine receptor (Homo sapiens), P21728 | HEK293 TREx D1 cells, calcium flux, dopamine EC20 potentiation | potentiation, % at 10 µM | 0.036% of 360,000 active | AID 504651, 2011; in the data active means potentiation above about 30%; further: 0% is about no effect
DRD3 antagonist: qHTS of D3 Dopamine Receptor Antagonist: qHTS | max response, negative = inhibition, % | D3R cells, DiscoveRx beta-arrestin luminescence, antagonist mode; hits give low values | D(3) dopamine receptor (Homo sapiens), P35462 | 2.5% of 360,000 active; in the data active means max response below about -50%; inconclusive means no clear call, values can overlap the other calls; further: on the % scale 0 is the no-effect control and ±100 the full control effect
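Cells expressing the human receptor were seeded at 1500 cells/well, incubated overnight at 37 degrees C in 5% CO2, then exposed to library compounds with dopamine controls for 90 minutes at 37 degrees C before luminescent detection.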
Starred values were filed as active, the others as inactive; u = inconclusive; x = no result given.

SMILES	D1 agonist	D1 antag	D3 ag	D1 PAM	DRD3 antagonist
O=S(=O)(c1ccc2c(c1)OCCO2)N1CCN(S(=O)(=O)c2c(F)ccc(O)c2F)CC1	9.3	-1.5	x	-1.6	x
Clc1ccccc1OCCN1CCC(Cc2ccccc2)CC1	29.8	-42.2*	-7.0	-13.4	-89.9*
O=C1NC[C@H](CCCCN2C[C@H](Cc3ccccc3)N(CC3CCCCC3)C(=O)C2=O)N(CCc2ccccc2)C1=O	x	x	2.6	x	1.2
CCOc1ccccc1OCCN1CCC(Cc2ccccc2)CC1	27.6	-22.3	-38.2	-15.8	-99.1*
COc1cccc(C(c2sc3nc(-c4ccco4)nn3c2O)N2CCC(O)CC2)c1 (centres undefined)	3.2	x	4.9	-1.9	x
CCc1ccccc1OCCCN1CCCC1	5.0	-26.9	-2.0	-1.0	u
Cc1cc(=O)n(Cc2cccc(Br)c2)c2c1c(C)nn2-c1ccccc1	14.5	-79.2*	-1.5	-6.2	x
Cc1[nH]c2ccccc2c1C(=O)C(=O)N1CC(C)OC(C)C1 (centres undefined)	1.2	1.1	1.6	1.1	14.6
COc1ccccc1C=C1SC(=S)NC1=O	x	x	3.6	x	0.0
O=C(Cc1ncc(C(F)(F)F)cc1Cl)NNc1cccc(F)n1	2.0	7.8	3.6	-6.5	5.6
O=S(=O)(c1ccccc1)N1CCc2ccccc2C1	3.4	-3.7	-1.5	-2.8	-5.9
CCOC(=O)[C@@H]1[C@H]2COc3ccc(Br)cc3[C@H]2N2C(=O)N(c3ccc(C(F)(F)F)cc3)C(=O)[C@]12C	x	x	2.6	x	0.0
CCCCSc1nnc2nc(C)cc(C)n12	2.1	30.4	4.1	-0.3	-57.6*
COCCN(C(=O)c1cccc(-n2cnnn2)c1)c1c(N)n(CC(C)C)c(=O)[nH]c1=O	-0.8	-39.9*	0.4	-6.4	-9.5
O=C(CCn1c(=O)c2cccn2c2cccnc21)NCc1cccc(Br)c1	-1.0	-1.5	-14.2	1.0	x
Cc1cccc(NS(=O)(=O)c2cccc(C(=O)N3CCN(c4ccccn4)CC3)c2)c1	3.0	-2.8	4.1	-6.8	6.8
N=c1sccn1CC(=O)Nc1cccc(Oc2ccccc2)c1	20.6	3.0	-0.9	-2.5	-12.3
Cc1nc2ccccc2c(=O)n1CCc1ccccc1	0.3	5.1	1.4	-6.0	u
CC1CCC(NC(=O)CCNC(=O)c2ccccc2)CC1 (centres undefined)	0.3	-2.9	-11.3	-10.4	-7.0
C[C@H](CO)N1C[C@H](C)[C@@H](CN(C)CC2CCCCC2)Oc2ccc(NC(=O)Cn3cnnn3)cc2C1=O	x	x	34.6*	x	11.6
OC(c1cccc(CN2CCCCC2)c1)c1ncc(-c2cccc3ccccc23)[nH]1 (centres undefined)	x	x	-18.1	x	-53.8*
CCOC(=O)N1CCC(N2C(=O)c3ccccc3C2Nc2ccc(S(=O)(=O)N3CCCCC3)cc2)CC1 (centres undefined)	-0.4	-21.3	x	-11.9	x
Cc1ccc(CNC(=O)CCS(=O)(=O)c2ccc3c(c2)NC(=O)CS3)cc1	-0.2	-2.1	1.1	-5.7	-1.1
CC1(C)CC(=O)C(C=Nc2cccnc2)=C(O)C1	2.1	-11.9	6.3	6.7	-12.9
CCOc1cc(CNCc2ccccc2)ccc1OCC(=O)NC1CCCCC1	33.6*	-8.6	-50.9	-4.2	-18.4
SMILES	D1 agonist	D1 antag	D3 ag	D1 PAM	DRD3 antagonist
O=C1NC(=S)SC1=Cc1ccccc1Cl	x	x	37.7*	x	16.4
Cc1ccc(N2CC(NC(=O)/C=C\c3ccc4c(c3)OCO4)CC2=O)cc1C (centres undefined)	1.8	x	1.7	-0.8	x
S=C(NCCC(c1ccccc1)c1ccccc1)Nc1cccc(Cl)c1	3.2	-48.5*	-2.6	-3.8	2.7
CC(=O)N1CCc2cc(S(=O)(=O)NC(CC(C)C)C(=O)NCCc3ccc(C)cc3)ccc21 (centres undefined)	5.3	11.4	6.3	0.2	x
Cc1cc2ccccc2n1CCNC(=O)C(C)Oc1ccccc1 (centres undefined)	13.9	20.4	-17.6	8.1	-59.8*
Cc1nn(-c2ccc(N3CCCCC3)nn2)c(C)c1CCC(=O)Nc1ccc(F)cc1F	1.4	-18.7	2.8	-5.3	x
Cc1ccccc1Cn1c(C)c(C(=O)NCc2cccc(Cl)c2)sc1=O	x	x	-3.7	x	-53.4*
CCOC(=O)C1(CCOc2ccccc2)CCN(Cc2cccc3c2OCO3)CC1	4.5	-3.2	-41.4	-5.4	-60.0*
Cc1nn(-c2ccccc2)c(-n2cccc2)c1C(=O)NCCCN1CCN(c2ccccc2F)CC1	0.6	-33.2*	0.1	-4.5	x
Cc1ccc(S(=O)(=O)n2ccc(OC(=O)c3cccs3)n2)cc1	30.2*	-26.0	-16.5	-4.4	0.0
CCN(CC)CCNC(=O)c1ccc(NC(=O)c2cccc(S(=O)(=O)N3CCc4ccccc43)c2)cc1	3.7	-4.8	-22.3	-4.5	-22.9
CCOc1ccccc1Nc1ncnc2c1c(-c1ccccc1)cn2-c1ccc(OC)cc1	-0.2	-17.8	-7.6	-3.8	x
Cc1ccccc1OCC(=O)N/N=C/c1c(C)nn(-c2ccccc2)c1Cl	0.5	-54.8*	-3.6	-15.4	-0.6
CCOC(=O)c1cccc(OCC(O)CNCCOc2ccccc2F)c1 (centres undefined)	14.5	-27.4	1.5	-9.7	-54.9*
COc1cc2c(cc1OC)C(COc1cc(C)cc(C)c1)N(C(=O)COc1ccccc1)CC2 (centres undefined)	2.2	-12.2	6.2	-0.3	x
Cc1cc(C)cc(NC(=O)c2sc3nc[nH]c(=O)c3c2C)c1	-0.5	-1.6	-10.8	1.7	x
COc1ccc(CN2CCN(c3ccccc3OC)CC2)c(OC)c1	3.6	-45.7*	-4.6	4.5	-100.4*
Cc1cccc(N(Cc2ccccc2)C(=O)C2CCN(C(=O)c3ccccc3C)CC2)c1	2.0	-3.4	-1.7	x	0.0
COCCOc1cc(NC(=O)CS(=O)CC(=O)N(C)C)c(Cl)cc1Cl (centres undefined)	3.2	17.1	18.9	1.2	4.3
Cc1cc(N/N=C/c2ccc(O)cc2O)nc(-n2nc(C)cc2C)n1	1.5	-16.6	-27.8	0.4	-122.0*
CCOc1ccccc1CNCc1ccc(F)cc1	4.0	-31.1*	-11.9	0.1	-12.8
C/C(=N\Nc1ccc(S(=O)(=O)Nc2ccccc2)cc1[N+](=O)[O-])c1ccncc1	0.6	-32.1*	x	-3.9	x
COc1ccccc1N1CCN(CC(O)COc2ccc3c(c2)CCC3)CC1 (centres undefined)	14.0	-6.3	-4.7	-11.7	-66.7*
